Laboratory results taken from PubChem BioAssay AID2061166 (Soto Lab, Mitchell Center for Alzheimers Disease and …, 2025).
Values joined by “and” are separate entries in the source; they are usually repeats but may differ in a detail not shown here. Equal entries are not always repeated. A number with no mark means an inactive call. Active and inactive are the calls of the source.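 How the source made its calls: active means mean tau seeding fluorescence area under 1% of vehicle, meaning inhibition above a set limit; inactive means the rest.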

These compounds were tested against Microtubule-associated protein tau (Homo sapiens) (UniProt P10636) (assay: blockers of AD brain-seeded tau fibril growth – biochemical, seed amplification, ThT fluorescence, primary screen (AID 2061166)). Settings: Recombinant tau seeded by AD brain, ThT fluorescence AUC; at 100 µM; active compounds read high.
Microtubule-associated protein tau (Homo sapiens), sequence (P10636 whole entry, looked up): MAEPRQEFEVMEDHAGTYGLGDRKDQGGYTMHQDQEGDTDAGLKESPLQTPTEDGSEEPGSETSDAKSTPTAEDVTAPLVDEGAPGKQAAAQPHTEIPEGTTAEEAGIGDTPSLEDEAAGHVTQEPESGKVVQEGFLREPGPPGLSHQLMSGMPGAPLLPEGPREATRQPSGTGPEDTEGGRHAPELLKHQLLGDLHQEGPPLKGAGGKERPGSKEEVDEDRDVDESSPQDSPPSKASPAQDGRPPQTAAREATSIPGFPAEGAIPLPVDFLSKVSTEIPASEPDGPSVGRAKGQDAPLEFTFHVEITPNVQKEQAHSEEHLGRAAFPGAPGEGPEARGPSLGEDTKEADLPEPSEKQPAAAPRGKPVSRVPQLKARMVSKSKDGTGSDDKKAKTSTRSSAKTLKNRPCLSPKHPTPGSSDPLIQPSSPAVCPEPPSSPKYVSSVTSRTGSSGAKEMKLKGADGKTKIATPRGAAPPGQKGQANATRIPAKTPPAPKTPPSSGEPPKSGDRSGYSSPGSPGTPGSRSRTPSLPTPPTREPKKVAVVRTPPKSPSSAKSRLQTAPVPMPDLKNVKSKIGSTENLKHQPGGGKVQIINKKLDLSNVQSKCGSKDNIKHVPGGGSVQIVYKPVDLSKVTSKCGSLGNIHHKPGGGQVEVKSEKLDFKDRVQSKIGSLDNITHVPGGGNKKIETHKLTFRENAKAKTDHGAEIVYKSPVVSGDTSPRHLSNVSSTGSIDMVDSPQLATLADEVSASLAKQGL

Q: For `CCc1nc(N)nc(N)c1-c1ccc(Cl)cc1`, which inhibition is on record?
A: The inhibition was -7.97%.

Q: With `CS(=O)(=O)c1ccc(C(=O)Nc2ccc(Cl)c(-c3ccccn3)c2)c(Cl)c1` as the compound, how does the inhibition read?
A: Its inhibition is 44%.

Q: Which inhibition does the source give for `C#CC1(O)CCC2C3CCC4=Cc5oncc5CC4(C)C3CCC21C` (configuration not stated) here?
A: Its inhibition is 45.1%.

Q: How did the inhibition turn out when `CC1(O)Cc2oc3cc(O)c(O)c(C(=O)O)c3c(=O)c2CO1` (configuration not stated) was run?
A: Its inhibition is 33.4%.

Q: With `COC(=O)C1=COC(OC2OC(CO)C(O)C(O)C2O)C2C1CC(O)C2C` (configuration not stated) as the compound, how does the inhibition read?
A: Its inhibition is -52.1%.

Q: For `CN(CCOc1ccc(CC2SC(=O)NC2=O)cc1)c1ccccn1` (configuration not stated), which inhibition is on record?
A: The inhibition was -61%.

Q: Which inhibition does the source give for `O=C(CCCN1CCC(O)(c2ccc(Cl)cc2)CC1)c1ccc(F)cc1` here?
A: Its inhibition is -16.8%.

Q: Which inhibition does the source give for `OC(c1cc(C(F)(F)F)nc2c(C(F)(F)F)cccc12)C1CCCCN1` (configuration not stated) here?
A: Its inhibition is 66.4%.

Q: `Cc1ccc(C(=O)c2cc(O)c(O)c([N+](=O)[O-])c2)cc1` was tested. Which inhibition did it give?
A: Its inhibition is 77.7%.

Q: For `CC(=O)OCC(=O)C1(O)C(C)CC2C3CCC4=CC(=O)C=CC4(C)C3(F)C(O)CC21C` (configuration not stated), which inhibition is on record?
A: The inhibition was 46.2%.

Q: How did the inhibition turn out when `CN(C)CCCN1c2ccccc2Sc2ccccc21` was run?
A: The inhibition was 13.2%.

Q: `CC(=O)Oc1cc(C(F)(F)F)ccc1C(=O)O` was tested. Which inhibition did it give?
A: The inhibition was 27%.

Q: `COc1cc(C(C)=O)ccc1OCCCN1CCC(c2noc3cc(F)ccc23)CC1` was tested. Which inhibition did it give?
A: Its inhibition is -61.2%.

Q: How did the inhibition turn out when `CN=c1ccc2nc3ccc(N)cc3sc-2c1` was run?
A: The inhibition was 100% (active).

Q: `CC1(C)SC2C(NC(=O)C(N)c3ccc(O)cc3)C(=O)N2C1C(=O)O` (configuration not stated) was tested. Which inhibition did it give?
A: Its inhibition is -6.81%.

Q: `O=C(OC1CN2CCC1CC2)N1CCc2ccccc2C1c1ccccc1` (configuration not stated) was tested. Which inhibition did it give?
A: The inhibition was -37.8%.

Q: With `COc1cc(C=CC(=O)CC(=O)C=Cc2ccc(O)c(OC)c2)ccc1O` as the compound, how does the inhibition read?
A: Its inhibition is 86.4%.

Q: Which inhibition does the source give for `NS(=O)(=O)Cc1noc2ccccc12` here?
A: Its inhibition is 18.2%.

Q: How did the inhibition turn out when `CC1COc2c(N3CCN(C)CC3)c(F)cc3c(=O)c(C(=O)O)cn1c23` (configuration not stated) was run?
A: Its inhibition is -27.6%.

Q: For `CC(=O)C1CCC2C3CC=C4CC(O)CCC4(C)C3CCC12C` (configuration not stated), which inhibition is on record?
A: The inhibition was 41.9%.

Q: How did the inhibition turn out when `Brc1cccc(-c2cc(-c3ccc4c(c3)OCO4)[nH]n2)c1` was run?
A: Its inhibition is -25.9%.

Q: Which inhibition does the source give for `O=NN(CCCl)C(=O)NC1CCCCC1` here?
A: Its inhibition is 14.1%.

Q: With `O=C(O)CCCc1ccccc1` as the compound, how does the inhibition read?
A: Its inhibition is 8.12%.

Q: With `CCN1CCN(Cc2ccc(Nc3ncc(F)c(-c4cc(F)c5nc(C)n(C(C)C)c5c4)n3)nc2)CC1` as the compound, how does the inhibition read?
A: Its inhibition is 15.2%.

Q: For `CCN(CC)CCNC(=O)c1c(C)[nH]c(/C=C2\C(=O)Nc3ccc(F)cc32)c1C`, which inhibition is on record?
A: Its inhibition is 98.6%.

Q: Which inhibition does the source give for `NC(=O)c1cn(Cc2c(F)cccc2F)nn1` here?
A: Its inhibition is -11.5%.

Q: Which inhibition does the source give for `Cc1ccsc1C(=CCCN1CCCC(C(=O)O)C1)c1sccc1C` (configuration not stated) here?
A: Its inhibition is 3.27%.

Q: For `CCOc1nc2cccc(C(=O)O)c2n1Cc1ccc(-c2ccccc2-c2nn[nH]n2)cc1`, which inhibition is on record?
A: The inhibition was 36.2%.

Q: How did the inhibition turn out when `CCC1(O)C(=O)OCc2c1cc1n(c2=O)Cc2cc3c(CN(C)C)c(O)ccc3nc2-1` (configuration not stated) was run?
A: Its inhibition is 91.5%.

Q: How did the inhibition turn out when `N=c1ccc2nc3ccc(N)cc3sc-2c1` was run?
A: Its inhibition is 100% (active).

Q: With `CS(=O)(=O)OCCCCOS(C)(=O)=O` as the compound, how does the inhibition read?
A: The inhibition was -40%.

Q: For `CCCNC1CCc2nc(N)sc2C1` (configuration not stated), which inhibition is on record?
A: Its inhibition is 13.7% and -33.7%.
